Here are results for 30 compounds from PubChem BioAssay (EPA / NIEHS).

Activity calls are given as the source filed them. The calls were made as follows: active = hit-call score of the fitted dose curve at least 0.9, where 1 is the maximum; inactive = score below 0.9.

Read-out in the first experiment: Transforming Growth Factor (TGFB1), TGFB1 (gene 7040)
Description: LTEA_HepaRG_TGFB1: Life Technologies and Expression Analysis (LTEA) Assay for Transforming Growth Factor (TGFB1) Transporter using HepaRG (AID 2283533). The note with it: mRNA level, 48 h; actives raise or lower the signal. The method, boiled down:
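HepaRG, 48 h post-plating, switched to serum-free induction medium; chemicals 100 uM top, half-log, 8 pts, 0.5% DMSO, dup; 48 h exposure; RNA → Fluidigm TaqMan qRT-PCR; norm ACTB/GAPDH/POLR2A; bidirectional fit vs DMSO.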
Take `COCCOCCO`: the outcome was inactive.
For `Nc1cc2c3c(c1)C(c1ccccc1)=N[C@@H](NC(=O)c1cccnc1)C(=O)N3CC2`, the result was inactive.
Consider `CCNc1nc(Cl)nc(NC(C)(C)C)n1`, for which the call was inactive.
As for `CC(Cl)(Cl)C(=O)O`, the result was inactive.
Turning to `Cc1cccc(N)c1`, the outcome was inactive.
`CC(Cc1ccc(OCC(=O)O)cc1)NCC(O)c1csc(C(F)(F)F)n1` (stereo not given): the result was inactive.
Consider `CSC(C)(C)C=NO`, for which the outcome was inactive.
For the compound `Cc1ccc(N)cc1N`, the compound was called inactive.
Turning to `CCOS(=O)(=O)OCC`, the result was inactive.
For the compound `CCCCN(CCCC)SN(C)C(=O)Oc1cccc2c1OC(C)(C)C2`, the compound was called inactive.
`CCOC(=O)c1ccccc1C(=O)OCC`: the compound was classed as inactive.
Take `CCCCc1ccccc1`: the call was inactive.
`c1nc[nH]n1`: the AC50 was 12.4 µM (active).
With `O=P(Oc1ccccc1)(Oc1ccccc1)Oc1ccccc1`, the AC50 is 77.5 µM (active).
Consider `ClC(Cl)c1ccccc1`, for which the call was inactive.
Regarding `Cc1ccc([N+](=O)[O-])cc1C`, the outcome was inactive.
In the case of `O=[N+]([O-])c1ccccc1`, the outcome was inactive.
Regarding `CN(C)C(=O)Cl`, the compound was called inactive.
In the case of `O=P1(N(CCCl)CCCl)NCCCO1` (stereo not given), the compound was called inactive.
For `[N-]=[N+]=[N-]`, the result was inactive.
The same measure, in the same setting: with `Nc1ccc(Cl)cc1` the entry was “inactive”; with `CCC(C)(C)c1ccc(O)cc1`, “inactive”; with `c1cc2c3c(cccc3c1)CC2`, “inactive”.
For the compound `O=C(O)C1C(C(=O)O)C2(Cl)C(Cl)=C(Cl)C1(Cl)C2(Cl)Cl` (stereo not given), the compound was called inactive.
For `CCOP(=S)(OCC)SCSCC`, the compound was called inactive.
Same read-out and setting: to `c1ccc2c(c1)Nc1ccccc1S2` belongs “inactive”; to `O=[N+]([O-])c1ccc(Cl)c(Cl)c1`, “inactive”; to `CCCCCCCc1ccc(O)cc1`, “inactive”.
As for `CCCCN(CCCC)N=O`, the compound was called inactive.
Same read-out and setting: to `CCCN(CCC)c1c([N+](=O)[O-])cc(C(C)C)cc1[N+](=O)[O-]` belongs “inactive”.

Read-out in the next experiment: TIMP1, TIMP1 (gene 7076)
Put plainly: LTEA_HepaRG_TIMP1: Life Technologies and Expression Analysis (LTEA) Assay for TIMP1 using HepaRG (AID 2283534).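 As to outcome: TaqMan qRT-PCR signal normalized to ACTB GAPDH and POLR2A housekeeping genes.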 The following applies: mRNA level, 48 h; actives raise or lower the signal. The method, boiled down:
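Readout is TIMP1 mRNA level measured by qRT-PCR and normalized to three housekeeping genes. Human HepaRG cells were treated for 48 h in duplicate at eight concentrations up to 100 uM (0.5% DMSO); gain or loss fitted against DMSO.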
For `COCCOCCO`, the outcome was inactive.
For `Nc1cc2c3c(c1)C(c1ccccc1)=N[C@@H](NC(=O)c1cccnc1)C(=O)N3CC2`, the compound was called inactive.
On to `CCNc1nc(Cl)nc(NC(C)(C)C)n1`, for which the compound was called inactive.
Consider `CC(Cl)(Cl)C(=O)O`, for which the result was inactive.
On the same count and under the same terms, to `Cc1cccc(N)c1` belongs “inactive”; to `CC(Cc1ccc(OCC(=O)O)cc1)NCC(O)c1csc(C(F)(F)F)n1` (stereo not given), “inactive”.
In the case of `CSC(C)(C)C=NO`, the compound was called inactive.
Take `Cc1ccc(N)cc1N`: the result was inactive.
For `CCOS(=O)(=O)OCC`, the outcome was inactive.
Regarding `CCCCN(CCCC)SN(C)C(=O)Oc1cccc2c1OC(C)(C)C2`, the call was inactive.
`CCOC(=O)c1ccccc1C(=O)OCC`: the call was inactive.
As for `CCCCc1ccccc1`, the compound was classed as inactive.
Still for that read-out and setting: to `c1nc[nH]n1` belongs “inactive”.
As to `O=P(Oc1ccccc1)(Oc1ccccc1)Oc1ccccc1`, the AC50 is 73.1 µM (active).
On to `ClC(Cl)c1ccccc1`, for which the compound was called inactive.
`Cc1ccc([N+](=O)[O-])cc1C`: the call was inactive.
Consider `O=[N+]([O-])c1ccccc1`, for which the compound was called inactive.
Regarding `CN(C)C(=O)Cl`, the outcome was inactive.
As for `O=P1(N(CCCl)CCCl)NCCCO1` (stereo not given), the outcome was inactive.
Consider `[N-]=[N+]=[N-]`, for which the compound was called inactive.
`Nc1ccc(Cl)cc1`: the result was inactive.
Consider `CCC(C)(C)c1ccc(O)cc1`, for which the outcome was inactive.
Turning to `c1cc2c3c(cccc3c1)CC2`, the result was inactive.
On the same count and under the same terms, with `O=C(O)C1C(C(=O)O)C2(Cl)C(Cl)=C(Cl)C1(Cl)C2(Cl)Cl` (stereo not given) the entry was “inactive”; with `CCOP(=S)(OCC)SCSCC`, “inactive”; with `c1ccc2c(c1)Nc1ccccc1S2`, “inactive”.
Take `O=[N+]([O-])c1ccc(Cl)c(Cl)c1`: the outcome was inactive.
`CCCCCCCc1ccc(O)cc1`: the result was inactive.
Turning to `CCCCN(CCCC)N=O`, the call was inactive.
As for `CCCN(CCC)c1c([N+](=O)[O-])cc(C(C)C)cc1[N+](=O)[O-]`, the AC50 is 0.11 µM (active).
